Laboratory results: PubChem BioAssay (NCI)
Compounds without any hit were thinned out: in the full panel of roughly 83,000, 20% have a hit.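 Assay: single dose, 48 h. Readout: percent growth (0 = no net growth; negative = cell death). Active: <10.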 Unmarked numbers belong to inactive results. Calls of active or inactive are those of the source.

Tests used:
Assay in all cases: NCI-60 one-dose screen, 48 h (100 = growth as untreated, 0 = no growth, -100 = all killed)
Conditions in all cases: 10 µM unless noted
NCI-H23 lung = system: NCI-H23 lung
HOP-62 NSCLC = system: HOP-62 NSCLC
NCI-H460 lung = system: NCI-H460 lung
HOP-92 NSCLC = system: HOP-92 NSCLC
NCI-H522 lung = system: NCI-H522 lung
A549/ATCC NSCLC = system: A549/ATCC NSCLC
786-0 renal = system: 786-0 renal
COLO 205 colon = system: COLO 205 colon
DU-145 prostate = system: DU-145 prostate
K-562 leukemia = system: K-562 leukemia
MALME-3M melanoma = system: MALME-3M melanoma
MDA-MB-231 breast = system: MDA-MB-231 breast
RXF 393 renal = system: RXF 393 renal
SF-268 CNS = system: SF-268 CNS
SF-539 CNS = system: SF-539 CNS
UACC-257 melanoma = system: UACC-257 melanoma
M14 melanoma = system: M14 melanoma
HCT-15 colon = system: HCT-15 colon
SF-295 CNS = system: SF-295 CNS

Structure (SMILES)	growth (NCI-H23 lung)	growth (HOP-62 NSCLC)	growth (NCI-H460 lung)	growth (HOP-92 NSCLC)	growth (NCI-H522 lung)	growth (A549/ATCC NSCLC)	growth (786-0 renal)	growth (COLO 205 colon)	growth (DU-145 prostate)	growth (K-562 leukemia)	growth (MALME-3M melanoma)	growth (MDA-MB-231 breast)	growth (RXF 393 renal)	growth (SF-268 CNS)	growth (SF-539 CNS)	growth (UACC-257 melanoma)	growth (M14 melanoma)	growth (HCT-15 colon)	growth (SF-295 CNS)
COc1cc(-c2c3c(c(Br)n2Cc2ccccc2)-c2nc(N)sc2CC3)cc(OC)c1OC	98.2%	88.5%	94%	76.4%	38.4%	82.9%	86%	108%	108%	47.7%	81%	68.6%	90.5%	88.2%	98.1%	93.6%	90.3%	85%	
CCN1C(=O)N(CC)C2Nn3c(s/c(=C\c4ccccc4F)c3=O)=NC21 (centres undefined)	41.8%	59.3%	21.6%	67.5%	27.5%	31.6%	49.3%	7.99% (active)	37.4%	15.9%	78.4%	35.1%	36.7%	54.9%	11.6%	65.2%	23.3%	26.5%	14.9%
O=C(Nc1ccc(F)c(Cl)c1)Nc1ccc(Cl)c(Cl)c1	86.1%	74.2%	76.9%	65.1%	66.4%	71.8%	87.2%	89%	88.4%	15.4%	57.5%	76%	72.8%	88.1%	80.3%	84.1%	53.6%	53.1%	36.6%
Cc1ccc(S(=O)(=O)c2c(COC(=O)c3cccc(C)c3)c(-c3ccccc3)nn2C)cc1	94.5%	18.1%	102%	71.4%	-33.1% (active)	-32.7% (active)	106%	-95.9% (active)	116%	-23% (active)	-47.5% (active)	14.3%	93.4%	68.3%	21.4%	83.5%	89.9%	62.2%	54.7%
O=C1Nc2ccccc2/C1=C/c1ccc[nH]1	84.9%	78.8%	85.9%	104%	90.9%	92.9%	96.3%	106%	101%	107%	94.5%	40.3%	80.5%	92.1%	86.6%	96.6%	89.8%	42.1%	102%
CC(C)C[C@H](C(=O)N[C@@H](C)C(N)=O)N1CC=CCN(O)S1(=O)=O	110% [5 µM]	102% [5 µM]	112% [5 µM]	116% [5 µM]	91.7% [5 µM]	102% [5 µM]	105% [5 µM]	105% [5 µM]	128% [5 µM]	117% [5 µM]	148% [5 µM]	98.3% [5 µM]	119% [5 µM]	108% [5 µM]	104% [5 µM]	85.6% [5 µM]	108% [5 µM]	102% [5 µM]	128% [5 µM]
CC[C@H](C)[C@@H](C(=O)OC)n1cc(CNC(=O)[C@@H](Cc2ccccc2)NC(=O)OCc2ccccc2)nn1	104%	103%	104%	96.4%	87.4%	87.2%	106%	122%	104%	95.9%	100%	101%	104%	93.8%	104%	95.8%	109%	97.5%	99.4%
Cn1c(/C=C(\C#N)c2ccccc2)nc2c(N3CCOCC3)nc(Cl)nc21	17.5%	38%	18.1%	-75.6% (active)	-57.5% (active)		-71.4% (active)		-72.4% (active)	-13.8% (active)	-51.2% (active)	-80.3% (active)	-86.3% (active)	-66.2% (active)	-88% (active)	-61.5% (active)	-62.5% (active)	-66.8% (active)	85.1%
O=c1oc2ccc(Br)cc2c(=O)n1-c1ccc(Cl)cc1F	2.82% (active)	2.2% (active)	2.87% (active)	-12.6% (active)	-1.53% (active)		-1.15% (active)	21.5%	16.4%	6% (active)	-30.6% (active)	-22.6% (active)	4.25% (active)	8.43% (active)	4.14% (active)	-10.6% (active)	-11.9% (active)	0.07% (active)	-58.4% (active)
COc1ccc(-c2nc(-c3ccccc3)c(-c3ccccc3)[nH]2)cc1OC1CCCCC1	89%	105%	88.3%	69.6%	88.3%	85.5%	102%	98.1%	99.7%	81.4%	73%	67%	105%	84.4%	102%	93.8%	92.2%	93.4%	80.9%
CC1=C(CC(=O)c2cccc([N+](=O)[O-])c2)C(=O)c2ccccc2C1=O	-24.9% (active)	-67.2% (active)	-20.9% (active)	-22.3% (active)	-47.2% (active)	-15.3% (active)	-53.2% (active)	108%	-57% (active)	-4.57% (active)	-87.5% (active)	-17.7% (active)	-26% (active)	-33.4% (active)	-22.1% (active)	-13.7% (active)	-41.9% (active)	19.5%	-58.2% (active)
O=c1c(-c2nc3ccccc3[nH]2)cc2ccccc2n1Cc1cn(Cc2ccc(F)cc2)nn1	23.5%	21.4%	-10.7% (active)	34.9%	19.5%	11.4%	-23.2% (active)	18.2%	-23.5% (active)	17.7%	12.8%	4.33% (active)	-25.5% (active)	29.4%	-55.9% (active)	49.9%	-20.7% (active)	16.9%	1.67% (active)
COc1ccc(CCN2C(=O)/C(=C/c3ccc(C4Oc5ccccc5C5CC(c6cccc(OC)c6)=NN54)cc3)SC2=S)cc1 (centres undefined)	99.8%	100%	101%	96.2%		103%	105%	107%	101%	105%	97.8%	101%	107%	94.4%	95.4%	101%	97.1%	102%	97.7%
CCN1C(=O)N(CC)C2C1NC(=S)N2/N=C/C=C/c1ccccc1OC (centres undefined)	24.3%	44.4%	5.86% (active)	18.4%	4.46% (active)	22.5%	20.2%	-46.2% (active)	9.85% (active)	9.29% (active)	55.1%	13.3%	35.3%	26.7%	-8.21% (active)	71.9%	7.43% (active)	9.07% (active)	11.1%
N[C@@H](CC/[N+]([O-])=N/O)C(=O)O	97.2%	101%	97.9%	107%	95.7%	102%	104%	104%	97.8%		101%	102%		95.9%	95%	112%	102%	104%	110%
CSc1nc2c(c(=O)[nH]1)N=C1c3ccccc3C(=O)C1C(c1ccccc1)N2 (centres undefined)	62%	45.5%	12.3%	59.5%	82.2%		46%	33.5%	75.4%	34.8%	34.8%	82.6%		47.9%	25.6%	74.5%	29.4%	36.8%	
